Assay [1] deals with T1, ETS1 (UniProt P14921).
T1 sequence: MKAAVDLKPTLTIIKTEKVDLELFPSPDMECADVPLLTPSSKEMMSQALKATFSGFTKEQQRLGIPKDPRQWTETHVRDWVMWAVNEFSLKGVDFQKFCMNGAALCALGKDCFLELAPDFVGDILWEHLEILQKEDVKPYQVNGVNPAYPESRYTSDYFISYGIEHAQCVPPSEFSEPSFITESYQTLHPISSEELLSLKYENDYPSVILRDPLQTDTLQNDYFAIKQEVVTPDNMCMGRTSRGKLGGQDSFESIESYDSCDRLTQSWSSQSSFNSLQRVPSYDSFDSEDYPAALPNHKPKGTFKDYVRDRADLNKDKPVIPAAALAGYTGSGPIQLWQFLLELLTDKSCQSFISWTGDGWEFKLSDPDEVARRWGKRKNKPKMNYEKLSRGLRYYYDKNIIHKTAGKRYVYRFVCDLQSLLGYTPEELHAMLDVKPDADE
The assay is described as follows: ETS1 binding intensity (PBM fluorescence), ETS1 alone (arbitrary fluorescence units); higher = stronger binding. The settings on record: ETS1 concentration 1 nM; RUNX1 concentration 0 nM.

In assay [2] the target is RUNX1 (UniProt Q01196). Description: RUNX1 binding intensity (PBM fluorescence), RUNX1 alone (arbitrary fluorescence units); higher = stronger binding. Particulars: RUNX1 concentration 2 nM; ETS1 concentration 0 nM. As to the method: (§1)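 Cooperative gcPBM on 36-bp genomic probes with neighbouring ETS1 and RUNX1 sites. Recombinant human RUNX1 (2 nM) was incubated alone or with ETS1 (25 nM) and detected with anti-RUNX1 antibody plus Alexa488 secondary. Values are medians over 4 replicate spots; the RUNX1+ETS1 data were normalised to the RUNX1-only data. The probes sit in constant array flanks that are not printed.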
Chain of RUNX1 (Q01196 whole entry): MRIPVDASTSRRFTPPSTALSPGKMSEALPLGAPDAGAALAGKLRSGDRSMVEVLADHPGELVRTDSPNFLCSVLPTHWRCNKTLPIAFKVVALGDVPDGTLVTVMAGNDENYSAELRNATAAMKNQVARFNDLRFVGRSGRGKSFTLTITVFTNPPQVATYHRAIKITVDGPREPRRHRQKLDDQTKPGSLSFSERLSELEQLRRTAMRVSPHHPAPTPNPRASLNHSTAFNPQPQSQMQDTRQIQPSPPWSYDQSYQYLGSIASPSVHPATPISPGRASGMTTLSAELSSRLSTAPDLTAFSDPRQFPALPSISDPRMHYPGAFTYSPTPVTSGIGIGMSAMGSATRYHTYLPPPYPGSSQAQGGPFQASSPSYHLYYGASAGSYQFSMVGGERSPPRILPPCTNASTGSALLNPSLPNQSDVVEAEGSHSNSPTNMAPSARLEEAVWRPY

Assay [3] deals with RUNX1 (UniProt Q01196). Description: RUNX1 binding intensity (PBM fluorescence) in presence of ETS1, normalised to RUNX1-only experiment (arbitrary fluorescence units); higher = stronger binding. The settings on record: RUNX1 concentration 2 nM; ETS1 concentration 25 nM. On the procedure: as §1
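For RUNX1 binding intensity (PBM fluorescence) in presence of ETS1, normalised to RUNX1-only experiment in this document: Full-length recombinant human ETS1 or RUNX1 bound to double-stranded 36-bp genomic probes on microarrays, detected by protein-specific primary antibody and Alexa488 secondary, spot fluorescence as median of four replicate spots.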
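For RUNX1 binding intensity (PBM fluorescence), RUNX1 alone in this document: Full-length recombinant human RUNX1 bound to double-stranded 36-bp genomic probes on a high-density microarray, scored as Alexa488 fluorescence per spot via anti-RUNX1 antibody, median of four replicate spots.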

For TGGGCAGGAAGTGGTATCTGATTGTGGTTTTGATTT, the ETS1 binding intensity in assay [1] is 3960. Besides, the RUNX1 binding intensity turned out to be 1360 in assay [2] and 8180 in assay [3].
The matching figures for GACAATGAGCGCACAGGATGTGGTTTGGCGGCAGGG: 6680, 854 and 3690.
The matching figures for GGACCGGTGTCTGGCGGATGCGGTCGTGAAGATAGG: 1200, 710 and 1130.
In assay [1], CTGCCGGAAGCTGCCCCTCCACCATTTTGTGGCCCG came in with an ETS1 binding intensity of 1770. Further, the RUNX1 binding intensity was found to be 818 in assay [2] and 1280 in assay [3].
In turn, AGAATCGCATCAGGATGTGGTGAGGGAGCACATTTG showed an ETS1 binding intensity in assay [1] of 948. Besides, the RUNX1 binding intensity in assay [2] was determined as 713; in assay [3] it was 969.
The matching figures for AGCCGTCATTCAGGATGTGGTGACAGACATGGAGAC: 1200, 769 and 1320.
As to TGGGGAACGCTGCGGATGCTGCGGTAAACCATGCGA, the ETS1 binding intensity in assay [1] was found to be 643. For the same sequence, the RUNX1 binding intensity in assay [2] was determined as 1040; in assay [3], 1700.
In turn, CTGTGACACGTGCGGAAGCTGTGGTAAGTGCATCCA gave an ETS1 binding intensity in assay [1] of 1130. For the same sequence, the RUNX1 binding intensity in assay [2] was determined as 840; in assay [3], 984.
In the same order, the values of CAGGCTCGCCACAGGGGAAGTGGTTAGGGCGGGTCC are 684, 775 and 890.
In the same order, the values of CTTGGCGGAAGTGGTGTGGGGGAGGTAGCCCGCAGT are 1840, 753 and 3460.
In the same order, the values of CCGGGTAGGATCCGGTTGCCTTTCTGCGGTGGAGGA are 410, 848 and 1480.
In assay [1], CCTTGCAGCAACGGATGTGGGTTTTTTTTTTTCTTT yielded an ETS1 binding intensity of 4030. Further, the RUNX1 binding intensity in assay [2] is 1120; in assay [3], 10500.
The matching figures for GACACAAGAACAGCAGGATGTGGTCAGAGGCGTCGT: 2610, 722 and 3510.
The matching figures for ATGTGCCCAAAGGATGTCACCGCAAAGATCATAGGA: 561, 1250 and 1820.
In the same order, the values of GGTGTGTTCTGGGGAGGAAGTGGGTTTTCAGGTTGT are 3820, 799 and 1120.
TGCTTAGCGGGAAGTGCTTACACCACAAAACAAGAC registered an ETS1 binding intensity in assay [1] of 678. For the same sequence, the RUNX1 binding intensity in assay [2] was determined as 726; in assay [3], 1750.
With GCCCAGGAAGTGGGTACAAAATGAGCCACAAGACCT, the ETS1 binding intensity in assay [1] is 616. The RUNX1 binding intensity in assay [2] is 768; in assay [3], 1610.
As to CAGAGCAGAGAGGAAGTGGTGGTGGCCACAGTCCCA, the ETS1 binding intensity in assay [1] turned out to be 1760. Also, the RUNX1 binding intensity in assay [2] is 686; in assay [3] it was 1220.
In assay [1], ACCCCGGAAGTGTGGGCGCGGCTGCGGTTTAACCCG registered an ETS1 binding intensity of 2640. Also, the results for the RUNX1 binding intensity in assay [2] and in assay [3] were 2220 and 8200, respectively.
CGTCTAATTGCAGGAAGTGGTTTGAAATGTTAATCT: the ETS1 binding intensity in assay [1] was 4180. For the same sequence, the values for the RUNX1 binding intensity in assay [2] and in assay [3] were 1980 and 3650, respectively.
TGCTCAGAAGGGCATCCGGTTGCGGAGAAGGTACAC showed an ETS1 binding intensity in assay [1] of 2130. The RUNX1 binding intensity in assay [2] worked out at 653; in assay [3], 1370.
In the same order, the values of CAAGTAATCTGCTCAGGAAGTGGTTTGAATAGAGGA are 2540, 743 and 977.
As to TTCTGCTACATCCTGCCCACTCCCTGTGGCTTCCAC, the ETS1 binding intensity in assay [1] turned out to be 1090. Moreover, the values for the RUNX1 binding intensity in assay [2] and in assay [3] were 1380 and 3270, respectively.
The matching figures for GAACCTGGGAGGCGGAAGTTGCGGTTAGCCGAGATC: 6030, 13500 and 56300.
In assay [1], TAAGTGAATTTCCTGCCCGCCTCCGCCCACAGCGTA gave an ETS1 binding intensity of 775. Further, the RUNX1 binding intensity in assay [2] came to 809; in assay [3], 1790.
In the same order, the values of CGGGCGAGCGCAGGATGCGGTTGTCGAACGCGCGGC are 764, 762 and 1100.
The matching figures for TTTACAGGAAATTACAGGGGTTAAACCAAACCACAA: 986, 941 and 1820.
The matching figures for CTTCAAAGTCAGGAAACCGTTAAACCACACTGCATC: 716, 1100 and 1360.
As for TTACACAACAGGAAACTATGTTTAGCGGTTAATCCA, the ETS1 binding intensity in assay [1] was 2490. Further, the figures for the RUNX1 binding intensity in assay [2] and in assay [3] were 885 and 1580, respectively.
The matching figures for GAGGACTTCCGGGTGGGTGTGATATCTGCGGGCCCG: 848, 760 and 1940.
The sequence CAGCTGACAGGAAGGAGAGAACCACAGACAGTGCGA showed an ETS1 binding intensity in assay [1] of 782. Moreover, the RUNX1 binding intensity stood at 801 in assay [2] and 1260 in assay [3].
With GTTGCAGGAAACGATGGGTTTTGTGGTATGAACTGC, the ETS1 binding intensity in assay [1] was determined as 813. The figures for the RUNX1 binding intensity in assay [2] and in assay [3] were 829 and 1700, respectively.
In the same order, the values of GGGGCTGTGCTTCCGGCTGTTTGTGCGGTTTTGTGC are 1650, 1520 and 4340.
In turn, AACCAAACAGCCACAGGAAGTGGTTTCTGTGATTCA registered an ETS1 binding intensity in assay [1] of 7840. Also, the values for the RUNX1 binding intensity in assay [2] and in assay [3] were 840 and 1960, respectively.
In the same order, the values of TGAGGGGCTCGCCGGGAAATGTGGTTTAGCGGCCCT are 564, 832 and 2000.
In the same order, the values of GCTGGTATGGCAGGAAGTTTCTCACCACAGTATACT are 3540, 780 and 1160.
In the same order, the values of TCAATGACAGGAAGTTTTTAAACCACATACGGCTAA are 2780, 904 and 1810.
As to AGCACTTCCGTTTGGGCAGGGCTGCGGGCCGGAGGG, the ETS1 binding intensity in assay [1] was 911. The RUNX1 binding intensity was found to be 746 in assay [2] and 2130 in assay [3].
GCTCCCGGATGTTCTGGGGATCTGCGGCCGCCTGGC had an ETS1 binding intensity in assay [1] of 1300. For the same sequence, the RUNX1 binding intensity amounted to 751 in assay [2] and 1320 in assay [3].
As for ACCTCTCTCACTTCCTACCAGAGAACCACAGCCAAG, in assay [1], the ETS1 binding intensity was found to be 538. Also, the RUNX1 binding intensity in assay [2] worked out at 1490; in assay [3] it was 2150.
In the same order, the values of TCCCCACACTTCCGGCCCCGCCCGCACAGCCGCACC are 3270, 1130 and 5780.
In assay [1], ACCTTCGCCGGATGCTGTGGCTGAAACCACAGCATT yielded an ETS1 binding intensity of 2480. For the same sequence, the RUNX1 binding intensity was determined as 994 in assay [2] and 1980 in assay [3].

(Values after the supplement of paper PMC10681739.)
